# Compound activity as filed in PubChem BioAssay.
# In the library only some 1.5% were active in any assay of this set; here they are far more common.
# AI-2 QS modul: modulators of Vibrio harveyi AI-2 quorum sensing system. AID 2094. actives 0.4% (n = 300,000). Vibrio harveyi JMH597 AI-2 luminescence/OD600 ratio, 9 h; active compounds read low; strain lacks LuxN and CqsS sensors; 0 = neutral-control median. activity change, % at 7.5 µM; in the data active means activity change below about -75%, passing the limit was not always enough;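 further: luminescence divided by OD600 gain over 9 h not by final OD600 alone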
# sPLA2-III inh: Inhibits HGIII-sPLA2 liposome hydrolysis, primary screen | inhibition, % at 12.2 µM | Q9NZ20 | actives 0.56% (n = 370,000) | AID 743126 | QFRET BODIPY PC-A2 liposome hydrolysis, fluorescence;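 active means inhibition above mean plus 3 SD of compounds lying within the high and low control bounds, cut at about 19% in these data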;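 further: 0% = median of test compound wells and 100% = no enzyme DMSO wells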
# ARNT-TACC3 inh: disrupts binding between human ARNT and TACC3; Q9Y6A5; AlphaScreen His-ARNT PAS-B/GST-TACC3 binding, luminescence; TACC3 fragment carries E629A point mutation; inhibition, % at 9.99 µM; actives 0.66% (n = 390,000); AID 623870;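 active means mean inhibition of replicates at least 50% and at least half of replicates each reaching 50%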;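 further: 0% = complete ARNT plus TACC3 wells and 100% = ARNT alone without TACC3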
# Rin1 Abl inh: inhibitors of human Rin1-Abl protein interaction; actives 0.4% (n = 360,000); inhibition, % at 7.35 µM; P00519+Q13671; TR-FRET Rin1/Abl binding, biochemical; in the data active means inhibition above about 5%, passing the limit was not always enough
# * marks the source's active call; other numbers are inactive results; ? = inconclusive; · = no result given; ! = repeats disagree.
SMILES,AI-2 QS modul,sPLA2-III inh,ARNT-TACC3 inh,Rin1 Abl inh
C[C@@H]1CN([C@@H](C)CO)C(=O)Cc2cc(NS(=O)(=O)c3ccc(F)cc3)ccc2O[C@@H]1CN(C)CC1CC1,·,·,2,·
CC(=O)N1[C@H](CO)[C@H]2c3ccccc3N(S(=O)(=O)c3ccccc3F)C[C@H]21,·,·,3,·
CCCCC(=O)NC(=S)NNC(=O)c1ccc(OC)cc1,?,3,54*,-7
O=C1C=CC(=O)N1c1cccc(-c2ccccc2)c1,-212*,5,-6,-3
COc1ccc(C2c3ccc(O)cc3Oc3ncn4nc(-c5ccccn5)nc4c32)cc1OC (stereo not drawn),8,-31,59*,-4
C/C(=N\NC(=O)CSc1nnc(C)s1)c1ccc(Cl)cc1,12,3,2,0
CN(C)c1ccc2cc(S(=O)(=O)O)cc(O)c2c1,·,10,36*,3
COc1ccc(NC(=O)N[C@@H]2CC[C@@H](CCn3cc(-c4ccccn4)nn3)O[C@H]2CO)cc1,·,·,61*,·
Cc1noc(C)c1S(=O)(=O)N(C)C[C@@H]1OCCCC[C@H](C)Oc2ccc(NC(=O)C3CCCCC3)cc2C(=O)N([C@@H](C)CO)C[C@H]1C,·,·,-3,·
O=C(CN1CC(c2ccccc2)CC1=O)N/N=C/c1cc(Br)ccc1O (stereo not drawn),-28,-28,48*,0
Cn1c(=S)oc2ccccc21,19,-1,-6,1
Cc1c(CC(=O)N[C@@H](C)C(=O)O)c(=O)oc2c(C)c3occ(-c4ccccc4)c3cc12,18,-1,76*,2
O=C(C[C@H]1CC[C@H](NC(=O)Nc2ccccc2)[C@H](CO)O1)NCc1cccc(F)c1,·,·,3,·
CCOC(=O)N1CCC(N2C(=O)c3ccccc3C2Nc2ccc(S(=O)(=O)N3CCOCC3)cc2)CC1 (stereo not drawn),19,-4,-10,14*
CC(=O)[C@H]1[C@@H]2C(=O)N(c3cccc(Cl)c3)C(=O)[C@@H]2[C@H]2c3ccccc3C=CN21,44,-2,24*,1
COc1ccc(C(c2c(O)ccc3ccccc23)N2CCOCC2)c(OC)c1 (stereo not drawn),50,20*,-6,-4
S=C(NCc1ccccc1)N1CCCCC1,19,10,·,2
O=C(/C=C/c1ccccc1)NC(=S)NNC(=O)c1ccco1,?,18,52*,-2
COc1cccc(/C=N/NC(=O)C(=O)N2CCCC2)c1OC,-2,-1,-3,2
O=C(Nc1nnc(-c2ccccn2)o1)c1cccc(Cl)c1,68,-3,52*,-5
CC(=O)c1cccc(OCc2cc(C(=O)N3CCSCC3)no2)c1,-36,-3,-4,0
CO[C@H]1CN(C)C(=O)c2cc(NC(=O)Nc3ccc(Cl)cc3)ccc2OC[C@H](C)N(C)C[C@H]1C,·,·,-5,·
CCNc1nc(C(=O)O)nc(N2CCOCC2)n1,38,6,79*,-10
COc1cc2c(C#N)c(N3CCOCC3)nc(N)c2c(N)n1,24,-8,69*,-4
O=C(C[C@@H]1CC[C@@H]2NC[C@H](O)COC[C@H]2O1)Nc1ccccc1,·,·,6,·
SMILES,AI-2 QS modul,sPLA2-III inh,ARNT-TACC3 inh,Rin1 Abl inh
O=c1c2cc(Br)ccc2nc(-c2ccc([N+](=O)[O-])cc2)n1O,-167*,-5,7,1
C[C@H](NC(=O)C[C@H]1CC[C@@H](NC(=O)C2CCC2)[C@@H](CO)O1)c1ccccc1,·,·,3,·
COc1ccccc1NC(=O)COC(=O)c1ccc2c(c1)OCCO2,·,5,-6,-3
O=S(=O)(c1ccc(Cl)nc1)N1CCCCC1,25,6,-16,1
CO[C@@H]1CC[C@@H]2CCOc3c(C#N)cccc3C(=O)N(C)C[C@@H](c3ccccc3)CC(=O)N(C)C[C@@H]1O2,·,·,-7,·
CNC[C@H]1OCCCC[C@H](C)Oc2ccc(NC(=O)Nc3cccc4ccccc34)cc2C(=O)N([C@@H](C)CO)C[C@@H]1C,·,·,9,·
Nc1[nH]c(N=NC(=O)c2ccccc2O)c2ccccc12,1,13,60*,-2
CO[C@H]1CN(C)C(=O)c2cc(NS(=O)(=O)c3ccc(C)cc3)ccc2OC[C@@H](C)NC[C@H]1C,·,·,-4,·
Cc1ccc(/C=C/C(=O)Nc2nn[nH]n2)o1,8,0,61*,-1
